The values below come from PubChem BioAssay AID1508600 (Functional Genomics Laboratory (NCATS/FGL), 2020).

In all, about 53,000 sequences went through this assay and about 3,700 (7%) were called active. The full list was thinned out, with actives kept by preference. A number with no mark means an inactive call.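 How the source made its calls: active means gene knockdowns whose robust z-score for IL-1 alpha signal is at least 2 or at most -2, so actives lie on both sides; inactive means the rest.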

The nature of the test: Components of the Cytosolic LPS Sensing Pathway: Gene Identification via Genome-wide siRNA Screen.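 Further: robust z of the log signal after scaling to non-targeting control siRNA wells of the plate.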 The conditions noted are these: RAW264.7 macrophages, IL-1a HTRF, actives lie on both sides, screened at 100 nM (by protocol), cells primed 5 h with Pam3CSK4 first. The procedure, abridged:
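Three distinct siRNAs per gene were tested singly at 100 nM in RAW264.7 macrophages. Following Pam3CSK4 priming and 24 hour LipidA transfection, IL-1a secretion was read by HTRF.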
As to GGCUUUUAAGUUCUUCCAGTT against Ptbp3, the z-score was 2.44 (active).

For CCUCAAACUCGGUUUGAUUTT against Acp6, the z-score was -0.773.

In the case of GCAGAAGCGUGGCAUUGUATT against Ins2, the z-score was 0.5.

As to GGUGAAGAAGAGUCUCAAATT against Mrnip, the z-score was 1.6.

Consider CGAUCGUAUUCAAUGGAAATT against Rims2, for which the z-score was -0.998.

On to GGUACAAUGUUCAUACCAATT against Rab9b, for which the z-score is 0.528.

Turning to GGCUGACACAAGAUGGCUGTT against Ebpl, the z-score was 2.41 (active).

GCACUAUGGUAUUGAAAUUTT against Armc5: the z-score is 0.635.

For the sequence GGUGUUUGUGAAGGAGCAGTT against Fam117a, the z-score is 2.98 (active).

As to GGACAAAUGACUGGUACCCTT against Gorasp2, the z-score was -0.314.

Take GGACAUCCAUUCAUGCUUUTT against Serpinb1b: the z-score is -0.529.

In the case of GGUUCAGAAUCAAUACGAGTT against Krt2, the z-score is -0.909.

As for CCCAUAUCCUAGCUCUCUUTT against Olfr1230, the z-score is -1.49.

Take GCAGAGUCUGGAUCAACAUTT against Efcab14: the z-score is -0.583.

GGAAAGAAAAAUCAGAGAATT against Adprhl1: the z-score is -0.866.

As to CCCAGUUCUGUCCUACUUATT against Efcab6, the z-score was -2.79 (active).

CUAUGUGGUCACAAUAGAGTT against Olfr1360: the z-score is 0.411.

On to GCGAUGAUGUGCUUAUGUCTT against Zfp341, for which the z-score is 0.735.

On to GGAUUAUUUUAAGUGGAGATT against Dna2, for which the z-score was -0.103.

As to CCUACGCCAAGCAGUAUGATT against Mcm3, the z-score is 0.286.

Consider CCUGCUACAAGUAUCUCAATT against Fdft1, for which the z-score is 2.85 (active).

As for GGGCAAAAUACAAAAGGAGTT against Mlph, the z-score was -0.9.

On to CCAAGUUUUUAUGCAGAUATT against Pip5k1b, for which the z-score is 1.6.

In the case of GCCACUGUGUGGAAUAAAUTT against Cblif, the z-score is 0.727.

Consider CUGUAAGGCGGAUAAGACCTT against Pantr1, for which the z-score was -1.42.

GGACCAGCACAUGUGGAUUTT against Olfr547: the z-score is 0.31.

As for GGAGGAGGCAGAAACAACATT against Tex46, the z-score was 1.87.

As to GCGAGAGUUUUUCUUCAACTT against Hoxc11, the z-score was 0.385.

Regarding GGUUUGGCUUAGCUCAUCATT against Mettl24, the z-score was -2.72 (active).

For UGUCAACUGACUGUAGUAATT against Zmynd12, the z-score is 1.66.

For ACCUCAAGACAGUGCAAAUTT against H2bc4, the z-score was -1.41.

For the sequence CCUAAUCUAGAGCAACACATT against Ankrd34c, the z-score was -1.67.

Take GGACUUCAACAACUGCUCUTT against Polr1a: the z-score is 2.28 (active).

For the sequence GCCCGAAUACAGGAAGAUCTT against Hspg2, the z-score was 1.42.

With GGAACACUGUAUCUUACGGTT against Mtmr6, the z-score was 0.599.

For the sequence CGGUCAUUAAUGAAGCCUGTT against Pamr1, the z-score is 2.65 (active).

In the case of GCAUGGCUAUUUAACAUUCTT against Rpl7l1, the z-score is 0.171.

Take CCUGAAAGCUAAUAUGAAATT against Defb44-ps: the z-score was 0.0593.

Turning to GGUGCUGCUAUUCCUGCACTT against Gpam, the z-score was -2.03 (active).

On to GGACUUGAAGAACUGUUAUTT against Hspa13, for which the z-score was -0.0642.

GGCUGAAGAGGAUCGGUACTT against Atpif1: the z-score is 2.08 (active).

For GGAUGCCUUCUAUACACUATT against Hras, the z-score is -1.33.

Turning to GCAUAGAGGACUACAACGATT against Optc, the z-score is 0.329.

With GGACCAGAGUAACUUGAAUTT against Zfp128, the z-score is -0.66.

Turning to GGUUUGUAUCUUAAAUGCCTT against Tdpoz4, the z-score was 2.88 (active).

For CCAAUAUGCUCAGUAUUACTT against Eya4, the z-score is -1.36.

As to CCCACCGAGACACCAUCUUTT against Syne4, the z-score was -1.78.

Consider GGGAACAGUAUCUGAUUCATT against Polg, for which the z-score was 2.35 (active).

Consider AAUGCAAACAAUGCAAAUGTT against Mt2, for which the z-score was -0.174.

As for GGGAUUAAUAUCAUACCGATT against Slc30a5, the z-score was -1.33.

Consider CCCAUCAAAAGAAUCCACATT against Snrnp70, for which the z-score was -2.51 (active).

Take CCACAUCCUGACUACUACATT against Sumo2: the z-score is -1.14.

Turning to GGCAAUACUGGAAGGGUGUTT against Eps15, the z-score was -1.03.

On to GGGAAACAGAUGAAAGAGUTT against Relch, for which the z-score is 0.0344.

Take GGUCUCACUGAAAAUGAAATT against Ces1g: the z-score is -0.656.

Take CCUCAAGAUAAACCGACAATT against Bard1: the z-score is 0.388.

Turning to GCACUUAUGGUUUAGAUGUTT against Prdm8, the z-score is -0.127.

Consider CGUUGCAGUCUAAGCUUGUTT against Rabac1, for which the z-score was 4.44 (active).

In the case of GGCCUCCUAACAAUUCAGCTT against Foxp1, the z-score is 0.0693.

With GGAUUGUCAGCCAAGAAACTT against Uba7, the z-score is -0.085.

Take GCUUUACCUCCUAUUAAUATT against Rgs9bp: the z-score is -0.91.

Take GGAUUUCUACCAGCUCGUGTT against Pop5: the z-score is 1.62.

Turning to CCUCAAUUUCGAAGACCCUTT against Asb6, the z-score is 1.84.

In the case of GGAUCUCUAUAGCAUCGUGTT against Col18a1, the z-score is 0.249.

As for GCGGGAGUACUACGUCAAUTT against Reps2, the z-score is -2.07 (active).

Consider GGUCAUAGCUGGAUUCCUUTT against Olfr1453, for which the z-score is -1.47.

As to CGGUAGAAGGCUUAGGCAATT against Aox1, the z-score was -0.922.

CCUGAAGUGGAGAUUCAACTT against Kcnj6: the z-score was -1.27.

For the sequence GGAGUAUGCUGUCAAAAUCTT against Mknk1, the z-score is 0.259.

Turning to GGACAAUGAAGAUUUGGAATT against Ush2a, the z-score is -0.669.

As to GGGAAAAUUUCCUCUGACUTT against Chia1, the z-score is -2.03 (active).

For the sequence GGGAGAAUCGAACUAUAAATT against Raver1, the z-score is -0.477.

With CGGUCAUGUCUACAUGUGCTT against Cfp, the z-score is -0.0864.

Turning to UUGUGACCAAUUUCUGAAUTT against Pgbd1, the z-score was -0.594.

For GCAGCCUAUGGAAGAUCACTT against Tle4, the z-score was 2.8 (active).

On to CCUUGUUUGAAUAACGAACTT against 5830427D03Rik, for which the z-score is -1.73.

For the sequence GGAGUGAAGGCCAGCUGAATT against Son, the z-score is -0.848.

For the sequence GCGUAAUUCCAGCAGAUGUTT against Mepe, the z-score was 1.74.

As to GGGCUAUGUACCCUAUAAUTT against Eps8l1, the z-score was -1.37.

GCCUACUCCCAAGAGGAAATT against Gprc5a: the z-score is 2.32 (active).

Regarding GGUUGAAAAGUAUCAAAGATT against Pus7l, the z-score is -0.359.

In the case of CCAUAUCGAGUACCUCCAATT against Rtn4rl1, the z-score is -0.522.

For GCUACUAAGCACCUAGAGATT against Fxr2, the z-score is -0.932.

Take GGAUUUGACCGGCUAAUACTT against Snrnp40: the z-score is -0.776.

For the sequence GGCCGUGUGCAUCUUUGUGTT against Gpr20, the z-score was 1.43.

As to GUCACAAGCUGUCCAACAATT against Ndufa7, the z-score is -2.25 (active).

For the sequence GCUAUAGACAAGGAGAGUATT against Galnt6, the z-score is 0.62.

As for GCAACUUGUUAGUGGACUCTT against Olfr620, the z-score was -1.08.

GGAAAGGUUUAAUCAUGAATT against Spred1: the z-score was 0.602.

Take AACCAUUCAGGAGAAAGCCTT against Lce1a1: the z-score is -3.05 (active).

With GCACCUUGUCAACCAUUACTT against Kctd7, the z-score is 0.842.

On to CCAGCACGCUGAAGUCUGATT against Adam19, for which the z-score was 1.21.

As for CCUGCUAUACAUUGAACCCTT against Lhcgr, the z-score was 2.52 (active).

On to GGAGGACUUUCAGUUAUAUTT against Ogfod3, for which the z-score is 1.32.

Regarding GCAAUUUCUGUGUGAAGAATT against Ahcyl1, the z-score is -0.705.

In the case of GGGUCUUUAAACUGAAAGATT against Sh3pxd2a, the z-score was 0.0777.

Take GGACUUUGUAACUAAUACCTT against Slco2b1: the z-score was 0.914.

As to GGAUUUAUUUCCGAUUCGATT against Nalcn, the z-score is -0.0152.

Regarding CCUGAGACUGCAUCUUUUCTT against Slc10a7, the z-score was -0.693.

For GGUGGAAUACUUGGAGCAGTT against Gstm4, the z-score was 2.98 (active).

For GGCAGGCAGAAAGCUUUGUTT against Olfr1054, the z-score was 1.8.

For CGUAUACUGUGAUUGAUAUTT against Lcn5, the z-score is -0.647.

In the case of GGAGAUGAUGCCGUCAUUCTT against Chaf1b, the z-score is 1.97.

Take GGAUGAAUGGAAUUUACUGTT against Fbh1: the z-score was 0.406.

Turning to GGGUCCUUUUUCACAUGGUTT against Asph, the z-score was 2.82 (active).

Regarding GGUGCUGAAGAAGCACCAUTT against Stat5a, the z-score is 0.271.

Take GGACAUCUGGUUAUGAAUGTT against B3galt6: the z-score is -0.111.

As to GGAGUUUGAACAAGAAAUATT against Prss12, the z-score is 1.11.
